Data from PubChem BioAssay AID493170 (National Center for Advancing Translational Sciences (NCATS), 2011).
Inconclusive results are not listed. Entries that show only a call come without a potency. Active and inactive are the calls of the source. The call rests on the fitted dose curve; in most records, active means well fitted inhibition curve with a large enough effect; inconclusive means small, poorly fitted or top-dose-only effect, or effect the other way; inactive means flat fitted curve, though single readings scatter.

Biological target: Ubiquitin carboxyl-terminal hydrolase 2 (Homo sapiens) (UniProt O75604)
Sequence (O75604 whole entry, looked up): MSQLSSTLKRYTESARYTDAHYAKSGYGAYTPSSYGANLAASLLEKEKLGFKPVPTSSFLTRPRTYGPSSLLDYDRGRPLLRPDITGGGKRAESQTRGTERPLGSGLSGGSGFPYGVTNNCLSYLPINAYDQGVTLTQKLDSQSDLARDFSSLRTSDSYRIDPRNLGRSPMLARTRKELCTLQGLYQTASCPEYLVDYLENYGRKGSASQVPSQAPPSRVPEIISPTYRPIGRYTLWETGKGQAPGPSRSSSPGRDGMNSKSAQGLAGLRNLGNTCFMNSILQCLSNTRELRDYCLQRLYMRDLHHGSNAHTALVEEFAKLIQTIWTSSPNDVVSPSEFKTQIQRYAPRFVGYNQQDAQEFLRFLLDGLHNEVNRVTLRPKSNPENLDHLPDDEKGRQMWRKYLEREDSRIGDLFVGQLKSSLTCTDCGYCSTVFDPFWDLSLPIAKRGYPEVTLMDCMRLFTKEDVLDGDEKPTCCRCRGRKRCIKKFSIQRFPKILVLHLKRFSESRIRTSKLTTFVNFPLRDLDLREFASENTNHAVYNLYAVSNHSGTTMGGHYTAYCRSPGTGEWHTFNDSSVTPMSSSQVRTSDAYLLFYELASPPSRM
Assay: Ub-rhodamine 110 based assay for inhibitors Ubiquitin-specific Protease USP2a; further: nearly all actives have a fitted effect of over 50% in size
Outline: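 Kinetic fluorescence (485/531 nm) read each minute over 7 min after adding Ub-Rhod110 (150 nM final) to USP2a (5 nM final). The enzyme had 30 min RT exposure to compounds beforehand in Tris pH 8.0 buffer with CaCl2, CHAPS and beta-ME.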
Potency means the concentration at half of the fitted maximal effect.

## CCC(C)(C)n1nnnc1C(c1ccc(C)cc1)N1CCCC1 (configuration not stated)
  Potency: inactive

## CC(=O)Nc1cc[n+](CC(=O)c2ccc(Cl)cc2)cc1
  Potency: inactive

## COc1cc(/C=C/c2cc[n+](C)cc2)ccc1OCC(=O)Nc1ccc(Cl)c(Cl)c1
  Potency: inactive

## O=C(CC(C(=O)O)C1CCCO1)NCCc1ccc2c(c1)OCO2 (configuration not stated)
  Potency: inactive

## CC(C)(C)c1cc(Br)ccc1OCC(=O)Nc1ncn[nH]1
  Potency: inactive

## CSc1ncccc1C(=O)OCC(=O)N1CCOCC1
  Potency: inactive

## CCCCC1CCC(C(=O)Nc2ccc(S(=O)(=O)Nc3nccs3)cc2)CC1 (configuration not stated)
  Potency: 10 µM (active)

## CCCCc1ccc(/C=C2/C(=O)ON=C2c2ccccc2)s1
  Potency: inactive

## CCOC(=O)COc1ccccc1/C=N/O
  Potency: inactive

## CCn1c2ccccc2c2nc3ccccc3nc21
  Potency: inactive

## COc1cc(C)ccc1OCCOc1cc(C)ccc1Cl
  Potency: inactive

## O=C1NCC(CN(c2ccccc2)c2ccccc2)O1 (configuration not stated)
  Potency: inactive

## O=c1oc2c(CN3CCCCC3)c(O)ccc2c2c1CCCCC2
  Potency: inactive

## COc1cc(C(=O)OC2CCCCC2=O)cc(OC)c1C (configuration not stated)
  Potency: 11.2 µM (active)

## O=C(OCc1ccccc1)C1CCCN1C(=O)c1cccs1 (configuration not stated)
  Potency: inactive

## O=[N+]([O-])c1ccc(Sc2nnnn2-c2ccccc2)c(Cl)c1
  Potency: inactive

## Cc1ccccc1OCc1nc2ccccc2c(=O)n1N
  Potency: inactive

## COc1ccc(NC(=O)CSc2nc(O)cc(=O)n2-c2ccc(OC)cc2)cc1
  Potency: 11.2 µM (active)

## CCn1nc(C(=O)N[C@@H](CCSC)c2nc3ccccc3[nH]2)c2ccccc2c1=O
  Potency: inactive

## CCOc1cc(/C=C/c2nc3cc(C)c(C)cc3s2)ccc1OCC(=O)N1CCOCC1
  Potency: inactive

## CCN(Cc1ccncc1)C(=O)c1cccs1
  Potency: inactive

## COc1ccc(/C=C(\NC(=O)c2ccc(OC)c(OC)c2)C(=O)N2CCN(C)CC2)cc1
  Potency: inactive

## C#CCOCCOCCOCCNc1nc(N2CCN(C(=O)CCCCCCCCCCNC(=O)[C@H]([C@@H](C)CC)n3cc(CCCCCN)nn3)CC2)nc(N2CCN(C(=O)CCCCCCCCCCNC(=O)[C@H](CCCCN)n3cc(CCCC(=O)O)nn3)CC2)n1
  Potency: inactive

## C=CC[C@H](CC(=O)N[C@H](CO)Cc1ccccc1)C(=O)N[C@@H](COC(=O)[C@@H](CC=C)CC(=O)OC(C)(C)C)Cc1c[nH]c2ccccc12
  Potency: inactive

## C=C(CCC(=O)c1ccccc1)C(=O)c1ccccc1
  Potency: inactive

## CCCc1nc(SCC(N)=O)[nH]c(=O)c1CC
  Potency: inactive

## C=CC[C@H](CC(=O)OC(C)(C)C)C(=O)OC[C@@H]1CCCN1C(=O)[C@H](CC=C)CC(=O)N[C@H](CO)Cc1ccccc1
  Potency: inactive

## FC(F)(F)C1=Nc2cccc3cccc(c23)N1
  Potency: inactive

## COc1ccc(NC(=O)C2CC(=O)OC2c2ccccc2)cc1 (configuration not stated)
  Potency: inactive

## COc1ccc(Cc2nnc(NC(=O)Cc3cccs3)s2)cc1
  Potency: 1.41 µM (active)

## O=C(O[C@@H]1OC2COC(=O)c3cc(O)c(O)c(O)c3-c3c(cc(O)c(O)c3O)C(=O)O[C@@H]([C@H]1O)[C@@H]2O)c1cc(O)c(O)c(O)c1
  Potency: 3.16 µM (active)

## O=C1Nc2ccccc2SC(c2ccccc2)C1O (configuration not stated)
  Potency: 3.98 µM (active)

## CC(C)C(=O)Nc1ccc(C(=O)N2CCCCCC2)cc1
  Potency: inactive

## O=C(c1ccccc1N(Cc1ccccc1)S(=O)(=O)c1ccccc1)N1CCOCC1
  Potency: inactive

## COc1ccccc1C(=O)N1CCN=C1SC
  Potency: inactive

## CCN(C[C@H]1N[C@@](CC)(C(=O)OC)[C@H]2C(=O)N(Cc3ccccc3)C(=O)[C@@H]12)C(=O)Nc1ccc(C)cc1
  Potency: inactive

## CC1Cc2ccccc2N1C(=O)Cn1c(=O)oc2cc(S(=O)(=O)NC3CCCC3)ccc21 (configuration not stated)
  Potency: inactive

## O=C(CSc1nc2ccccc2s1)NCCCN1CCOCC1
  Potency: inactive

## CC1CCCC(N2CCN(C(=O)c3cccc(F)c3)CC2)C1 (configuration not stated)
  Potency: inactive

## COC(=O)C1CCN(C(=O)COC(=O)CC(NC(N)=O)c2ccc(Cl)cc2)CC1 (configuration not stated)
  Potency: inactive

## Nc1c(C(=O)Nc2ccc(Cl)cc2)oc2ccccc12
  Potency: inactive

## O=C(O)CC1(CC(=O)Nc2ccc3ccccc3c2)CCCCC1
  Potency: inactive

## O=C(NC(=S)N1CCCc2ccccc21)c1ccc([N+](=O)[O-])cc1
  Potency: inactive

## Cc1ccc(S(=O)(=O)N2[C@@H](c3ccc(Cl)cc3)C(C(=O)O)=CC[C@H]2c2ccc(C(C)C)cc2)cc1
  Potency: 10 µM (active)

## CN(C)c1ccc(C(CN)c2c[nH]c3ccccc23)cc1 (configuration not stated)
  Potency: inactive

## Cc1c2c(=O)n(-c3nc4ccccc4s3)nc-2cc(O)n1Cc1ccccc1
  Potency: 6.31 µM (active)

## O=C(N/N=C/c1cc(Cl)c(O)c(Cl)c1)c1cc2c(ccc3ccccc32)o1
  Potency: 11.2 µM (active)

## Cc1ccc(C)c(S(=O)(=O)c2c(N)n(/N=C/c3ccco3)c3nc4ccccc4nc23)c1
  Potency: inactive

## Cc1nn(CC(=O)Nc2cccc(S(N)(=O)=O)c2)c(C)c1[N+](=O)[O-]
  Potency: inactive

## CN=c1scc(-c2ccccc2F)n1/N=C/c1ccc(O)c(O)c1O
  Potency: 7.08 µM (active)

## COCCCNC(=O)C1CCN(c2nc(C)cc(C)n2)CC1
  Potency: inactive

## O=C(Cc1ccc(S(=O)(=O)N2CCOCC2)s1)Nc1nc2c(s1)CCCC2
  Potency: 6.31 µM (active)

## O=C(CCSCc1ccc(Cl)cc1)NCCc1ccccc1
  Potency: inactive

## Cc1ccc2[nH]c3c(c2c1)CN(C(=O)CN1CCSCC1)CC3
  Potency: inactive

## CCC(C(=O)NCc1ccccc1OC)n1nc(C)n2c(cc3occc32)c1=O (configuration not stated)
  Potency: inactive

## CC(=O)COc1ccc2c(-c3ccccc3)cc(=O)oc2c1
  Potency: inactive

## Cc1ccc(S(=O)(=O)N2[C@@H](c3ccc(C(C)(C)C)cc3)C(C(=O)O)=CC[C@H]2c2ccc(C(C)C)cc2)cc1
  Potency: 3.98 µM (active)

## CCOC(=O)N1CCC(NC(=O)c2ccc(OC)c(CN3CC(=O)N4CCCC4C3=O)c2)CC1 (configuration not stated)
  Potency: inactive

## O=C(Nc1ncccc1Cl)c1cccc(F)c1
  Potency: inactive

## Cn1c(C(=O)NCCCN2CCN(c3ccccc3F)CC2)cc2c(=O)n(C)c3ccccc3c21
  Potency: inactive

## CC(C)(C)C1CCC(=NNC(=O)CN(c2ccccc2)S(C)(=O)=O)CC1 (configuration not stated)
  Potency: inactive

## N#Cc1cc(Sc2ccccn2)c(Sc2ccccn2)cc1C#N
  Potency: inactive

## O=C(O)/C=C/c1ccc(S(=O)(=O)Nc2ccccc2C(=O)Nc2ccc(F)cc2)cc1
  Potency: inactive

## CCc1cc2c(=O)c(-c3nc4ccccc4n3C)coc2c(CN2CCCCC2C)c1O (configuration not stated)
  Potency: inactive

## Cc1ccc(C(=O)c2coc3c2C(=O)C(=O)c2ccccc2-3)cc1
  Potency: inactive

## CCCCC(OC(=O)c1cc2occc2n1C)C(=O)NCC1CCCO1 (configuration not stated)
  Potency: inactive

## O=C(NCCc1ccccc1)c1ccc2nc(-c3ccco3)c(-c3ccco3)nc2c1
  Potency: 5.01 µM (active)

## O=C(Cc1ccc(S(=O)(=O)N2CCOCC2)s1)NCCC(c1ccccc1)c1ccccc1
  Potency: 10 µM (active)

## O=c1cc(CO)oc(CN2CCN(Cc3ccccc3)CC2)c1O
  Potency: inactive

## FC(F)(F)c1cnc2c(c1)Nc1ccccc1S2
  Potency: inactive

## COc1cccc(NC(=O)Cc2ccccc2)c1
  Potency: inactive

## Cc1[nH]c2ccccc2c1C(c1ccccn1)c1c(C)[nH]c2ccccc12
  Potency: inactive

## Cc1cc(NC(=O)COC(=O)CCCOc2ccc(Cl)cc2C)no1
  Potency: inactive

## CC(=O)c1c(N2CCCC2)[nH]c(-c2ccccc2)nc1=S
  Potency: inactive

## CCn1nnnc1SCC(=O)Nc1cccc(C)n1
  Potency: inactive

## C=CC#CC[N+]1(CC#Cc2ccccc2)CCOCC1
  Potency: inactive

## O=C(Cc1cccs1)Nc1ccc(S(=O)(=O)N2CCCCC2)cc1
  Potency: 7.94 µM (active)

## CNc1sc(C(=O)c2ccc(F)cc2)c(N)c1-c1nc2ccccc2s1
  Potency: inactive

## Cc1ccc(S(=O)(=O)Nc2cc(C)c(O)c(S(=O)(=O)c3ccc(C)cc3)c2)cc1
  Potency: inactive

## CN(C)c1cccc(C(=O)NNC(=O)C23CC4CC(CC(C4)C2)C3)c1
  Potency: inactive

## Cc1ccc(N(CC(=O)Nc2ccc(S(=O)(=O)N3CCOCC3)cc2)S(C)(=O)=O)cc1C
  Potency: inactive

## CCOC(=O)N1CCN(C(=O)CN(c2ccc(Oc3ccccc3)cc2)S(C)(=O)=O)CC1
  Potency: inactive

## O=C(c1ccccc1)N1CCN(C(=O)N2CCCCC2)CC1
  Potency: inactive

## CCN1C(=O)C(NC(C)=O)c2cc(OC)ccc21 (configuration not stated)
  Potency: inactive

## O=C(Nc1ccncc1)c1ccc(S(=O)(=O)Nc2ccccc2)cc1
  Potency: inactive

## C=CCn1c(Br)nc2c1c(=O)n(C)c(=O)n2C
  Potency: inactive

## CC(C)(C)C(=O)Nc1c2c(nc3c1CCC3)CCCC2
  Potency: inactive

## O=C(OCC(=O)N1CCCCC1)c1cc2ccccc2cc1O
  Potency: inactive

## O=C(CSCc1cnn(-c2ccccc2)c1-n1cccc1)NCC1CCCO1 (configuration not stated)
  Potency: inactive

## COc1ccc(C(=O)OCC(=O)c2c[nH]c3ccccc23)c(OC)c1
  Potency: inactive

## C=CCNCCOCCOc1ccccc1-c1ccccc1
  Potency: inactive

## O=C(O)C1Nc2c(O)cc(Cl)c([N+](=O)[O-])c2C2C=CCC12 (configuration not stated)
  Potency: 3.98 µM (active)

## Cc1nc(N(C)C)c2sc(=S)n(C)c2n1
  Potency: inactive

## Cc1cnc(N)c2c(=O)oc3ccccc3c12
  Potency: inactive

## O=C(NN1C(=O)/C(=C/C=C/c2ccco2)SC1=S)c1ccncc1
  Potency: 10 µM (active)

## Cc1c(NC(=O)C2CCCN2S(=O)(=O)c2ccc(Cl)cc2)c(=O)n(-c2ccccc2)n1C (configuration not stated)
  Potency: inactive

## Cc1ccc(CNC(=O)CCNS(=O)(=O)c2ccc(C)cc2)cc1
  Potency: inactive

## Cn1ccc(=Nc2ccc(NC(=O)c3ccc(N=c4ccn(C)c5ccc([N+](=O)[O-])cc45)cc3)cc2)cc1
  Potency: inactive

## O=C(Nc1ccc(N2CCCC2)cc1)C(c1ccccc1)c1ccccc1
  Potency: inactive

## Cc1cc(C)n(C(=O)c2cccc(S(=O)(=O)N3CCCC3)c2)n1
  Potency: inactive

## Cc1c(O)c(CN2CCCC2)cc2c3c(c(=O)oc12)CCC3
  Potency: inactive

## O=C(CSCCO)Nc1cccc2ccccc12
  Potency: inactive
